Where a name gives a salt, the structure may show the parent alone. ± gives the standard deviation of the averaged measurements.
Tests used:
[1] = tested on: CLZ3 (HCA2 human fibroblast dual HR-NHEJ reporter); assay: NHEJ repair efficiency (GFP+ cells) relative to control (log10 fold); higher = more non-homologous end joining; conditions: 5 µM; doxycycline 0.5 ug/mL
[2] = tested on: CLZ3 (HCA2 human fibroblast dual HR-NHEJ reporter); assay: HR repair efficiency (tdTomato+ cells) relative to control (log10 fold); higher = more homologous recombination; conditions: 5 µM; doxycycline 0.5 ug/mL
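For HR repair efficiency (tdTomato+ cells) relative to control in this document: compound given one day before doxycycline, which switches on I-SceI endonuclease expression to create double-strand breaks within the integrated reporter.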
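For NHEJ repair efficiency (GFP+ cells) relative to control in this document: compound given one day ahead of doxycycline, which switches on I-SceI endonuclease to cut the chromosomally integrated reporter and create DSBs.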

C[C@H]1[C@H](C)CC[C@]2(C(=O)O)CC[C@]3(C)C(=CC[C@@H]4[C@@]5(C)C[C@@H](O)[C@H](O)[C@@](C)(CO)[C@@H]5[C@H](O)C[C@]43C)[C@H]12 [Madecassic acid]
NHEJ repair efficiency (log10) [1]: 0.0926 | HR repair efficiency (log10) [2]: 0.143

CC[C@]12CCCN3CCc4c(n(c5ccccc45)[C@@](O)(C(=O)OC)C1)[C@@H]32 [Vincamine]
NHEJ repair efficiency (log10) [1]: 0.104 | HR repair efficiency (log10) [2]: 0.0346

COc1cc(C[C@H](C)[C@H](C)Cc2ccc3c(c2)OCO3)ccc1O [Anwuligan]
NHEJ repair efficiency (log10) [1]: 0.0149 | HR repair efficiency (log10) [2]: 0.0747

COc1ccc(-c2cc(=O)c3c(O)cc(O[C@@H]4O[C@H](CO[C@@H]5O[C@@H](C)[C@H](O)[C@@H](O)[C@H]5O)[C@@H](O)[C@H](O)[C@H]4O)cc3o2)cc1O [Diosmin]
NHEJ repair efficiency (log10) [1]: -0.157 | HR repair efficiency (log10) [2]: -0.0408

O=C(/C=C/c1ccc(O)c2oc(-c3ccc(O)c(O)c3)cc12)O[C@H](Cc1ccc(O)c(O)c1)C(=O)O [Salvianolic Acid C]
NHEJ repair efficiency (log10) [1]: -0.0345 | HR repair efficiency (log10) [2]: -0.0113

O=Cc1ccc(O[C@@H]2O[C@H](CO)[C@@H](O)[C@@H](O)[C@H]2O)cc1 [Helicide]
NHEJ repair efficiency (log10) [1]: 0.119 ± 0.097 | HR repair efficiency (log10) [2]: 0.0668 ± 0.075

C/C=C(/C)C(=O)O[C@H]1c2cc(OC)c(OC)c(OC)c2-c2c(cc3c(c2OC)OCO3)C[C@H](C)[C@]1(C)O [Wuweizi Ester B]
NHEJ repair efficiency (log10) [1]: -0.108 | HR repair efficiency (log10) [2]: 0.0267

CC(CCC(OC1OC(COC2OC(CO)C(O)C(O)C2O)C(O)C(O)C1OC1OC(CO)C(O)C(O)C1O)C(C)(C)O)C1CCC2(C)C3CC=C4C(CCC(OC5OC(COC6OC(CO)C(O)C(O)C6O)C(O)C(O)C5O)C4(C)C)C3(C)C(O)CC12C (stereo unspecified) [Mogroside Ⅴ]
NHEJ repair efficiency (log10) [1]: -0.025 | HR repair efficiency (log10) [2]: 0.0038

C[C@@]1(CO)C[C@@H](O)C[C@@]2(C)[C@@H]3CC[C@](C)([C@@H](O)CO)C=C3CC[C@H]12 [Kirenol]
NHEJ repair efficiency (log10) [1]: -0.121 | HR repair efficiency (log10) [2]: 0.0441

Cc1c(O)cc2c(c1O)C(=O)c1ccc(O)c(O)c1C2=O [3-Hydroxymorindone]
NHEJ repair efficiency (log10) [1]: -0.105 | HR repair efficiency (log10) [2]: 0.0716

C/C=C1\[C@H]2C=C(C)C[C@]1(N)c1ccc(=O)[nH]c1C2 [Huperzine-A]
NHEJ repair efficiency (log10) [1]: 0.0591 | HR repair efficiency (log10) [2]: 0.0391

COc1cc(CCC(C)=O)ccc1O [Zingerone]
NHEJ repair efficiency (log10) [1]: 0.275 | HR repair efficiency (log10) [2]: 0.257

O=c1ccc2ccccc2o1 [Coumarin]
NHEJ repair efficiency (log10) [1]: -0.104 | HR repair efficiency (log10) [2]: 0.0819

COc1ccc2c(c1O)-c1c(O)c(OC)cc3c1[C@H](C2)[N+](C)(C)CC3 [Magnoflorine hydrochloride]
NHEJ repair efficiency (log10) [1]: -0.0605 | HR repair efficiency (log10) [2]: -0.0478

CC1(C)[C@@H](O[C@H]2O[C@H](C(=O)O)[C@@H](O)[C@H](O)[C@H]2O[C@@H]2O[C@H](C(=O)O)[C@@H](O)[C@H](O)[C@H]2O)CC[C@]2(C)[C@H]3C(=O)C=C4[C@@H]5C[C@@](C)(C(=O)O)CC[C@]5(C)CC[C@@]4(C)[C@]3(C)CC[C@@H]12 [Monoammonium glycyrrhizinate]
NHEJ repair efficiency (log10) [1]: -0.145 | HR repair efficiency (log10) [2]: -0.0779

CC(=O)[C@H]1CC[C@H]2[C@@H]3CCC4=CC(=O)CC[C@]4(C)[C@H]3CC[C@]12C [Lutin]
NHEJ repair efficiency (log10) [1]: 0.0637 | HR repair efficiency (log10) [2]: 0.268

C=C(C)[C@@H]1CC[C@]2(C(=O)O[C@@H]3O[C@H](CO[C@@H]4O[C@H](CO)[C@@H](O[C@@H]5O[C@@H](C)[C@H](O)[C@@H](O)[C@H]5O)[C@H](O)[C@H]4O)[C@@H](O)[C@H](O)[C@H]3O)CC[C@]3(C)[C@H](CC[C@@H]4[C@@]5(C)CC[C@H](O[C@@H]6OC[C@H](O)[C@H](O)[C@H]6O[C@@H]6O[C@@H](C)[C@H](O)[C@@H](O)[C@H]6O)[C@@](C)(CO)[C@@H]5CC[C@]43C)[C@@H]12 [Anemoside B4]
NHEJ repair efficiency (log10) [1]: -0.0464 | HR repair efficiency (log10) [2]: 0.0526

O=Cc1ccc(O)c(O)c1 [Protocatechuic aldehyde]
NHEJ repair efficiency (log10) [1]: -0.212 | HR repair efficiency (log10) [2]: -0.256

CC(C)=CC[C@H](O)/C(C)=C/CO[C@@H]1O[C@H](CO)[C@@H](O)[C@H](O)[C@H]1O [Rosiridin]
NHEJ repair efficiency (log10) [1]: 0.096 | HR repair efficiency (log10) [2]: 0.104

COC(=O)[C@H](c1ccccc1Cl)N1CCc2sccc2C1 [Clopidogrel bisulfate]
NHEJ repair efficiency (log10) [1]: 0.138 | HR repair efficiency (log10) [2]: 0.138

CC(C)C(C)C(O)C(O)C(C)C1CCC2C3COC(=O)C4CC(O)C(O)CC4(C)C3CCC12C (stereo unspecified) [Brassinolide]
NHEJ repair efficiency (log10) [1]: -0.122 | HR repair efficiency (log10) [2]: -0.073

O=C(O)[C@H]1O[C@@H](Oc2cc3oc(-c4ccccc4)cc(=O)c3c(O)c2O)[C@H](O)[C@@H](O)[C@@H]1O [Baicalin]
NHEJ repair efficiency (log10) [1]: -0.073 | HR repair efficiency (log10) [2]: 0.053

COc1c(O)cc2occ(-c3ccc(O)cc3)c(=O)c2c1O [Tectorigenin]
NHEJ repair efficiency (log10) [1]: -0.0657 | HR repair efficiency (log10) [2]: -0.129

From the supplement of paper PMC7380943
